# Screening results from PubChem.
# Shown are actives, neighbours in structure and some others; about 4.1% of the full set was active somewhere.
# hgDAF12 agonist: hgDAF-12 agonism, primary luciferase screen; HEK293 GAL4-hgDAF12 UAS-luciferase reporter, agonist luminescence; normalized to butyrate control; activation, % at 6.8 µM; 370,000 compounds, 1.8% hits; AID 687014;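 active = activation above a cutoff set at the mean of all screened compounds plus 3 SD, cut at about 10% in these data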
# hcDAF-12 act: activators of H. contortus DAF-12 nuclear receptor | activation, % at 6.8 µM | HEK293 hcDAF-12 lit1-tk-luc reporter, luminescence; 0% DMSO, 100% Δ7-dafachronic acid | AID 652067 | 370,000 compounds, 1.4% hits;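 active = activation above the mean of all tested compounds plus 3 SD, cut at about 5.5% in these data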
# DAX1 inh-1: NR0B1 (DAX1) inhibition; P51843; HEK293 Gal4-DAX1 luciferase reporter, luminescence; inhibition, % at 6.75 µM; 340,000 compounds, 0.99% hits; AID 504766;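 active = inhibition above the mean over all tested compounds plus 3 SD, cut at about 4.2% in these data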;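 also: inhibition shows as a rise in luminescence from relieved DAX1 repression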
# Target sequence (P51843 207-470 limits assumed): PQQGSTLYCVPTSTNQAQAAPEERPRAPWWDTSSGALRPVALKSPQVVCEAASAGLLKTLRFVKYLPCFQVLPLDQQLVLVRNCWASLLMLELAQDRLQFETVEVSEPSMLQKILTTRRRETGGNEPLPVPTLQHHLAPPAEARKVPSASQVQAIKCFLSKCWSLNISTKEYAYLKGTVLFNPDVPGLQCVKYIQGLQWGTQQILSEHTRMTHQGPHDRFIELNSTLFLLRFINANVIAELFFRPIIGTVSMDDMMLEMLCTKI
# ssDAF-12 act: activators of S. stercoralis DAF-12 nuclear receptor. HEK293 ssDAF-12/GRIP1 lit1-tk-luc reporter, luminescence; % of 3 µM dafachronic acid response. activation, % at 6.8 µM. 370,000 compounds, 1% hits. AID 652126;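 active = activation above the mean over all tested compounds plus 3 SD, cut at about 0.9% in these data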
# DAX1 inh-2: DAX1 (NR0B1) inhibition, primary screen | HEK293T StAR-luciferase reporter, SF-1/DAX-1 repression relief | inhibition, % at 6.8 µM | 370,000 compounds, 1.1% hits | AID 652010;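 active = inhibition above the mean over all tested compounds plus 3 SD, cut at about 3.6% in these data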;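 also: higher inhibition means more luminescence from relief of DAX-1 repression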
# Hits are given with their value; 0 = inactive; - = no result shown.
SMILES,hgDAF12 agonist,hcDAF-12 act,DAX1 inh-1,ssDAF-12 act,DAX1 inh-2
c1cncc(-c2nc3ccccc3o2)c1,0,0,0,0,0
O=S(=O)(N[C@H]1CCCC[C@@H]1N1CCOCC1)c1ccc(Cl)cc1,0,0,-,0,-
O=C(CN1CCOCC1)NN1CC(=O)N(c2ccc(Cl)cc2)CC1=O,0,0,5.6,0,0
C=CCn1c(SCC(=O)Nc2ccc(F)cc2F)nc2c([nH]c3ccccc32)c1=O,0,0,0,1.9,0
COc1ccc(-c2csc(-c3ccc(O)cc3)n2)cc1,13,0,0,0,0
O=C(NC1CCCC1)C1(C(=O)C2CC2)CC(c2ccccc2C(F)(F)F)=NO1 (configuration not stated),0,0,-,0,0
Cc1ccc(-n2c(SCC(=O)NN=Cc3ccc(-c4ccccc4)cc3)nnc2-c2ccccc2)cc1,0,0,-,0,0
CC(C)Oc1cccc(C(=O)NC(=S)Nc2ccccc2)c1,11.6,0,0,0,0
COc1ccccc1CNC(=O)CSc1nnc2ccc(-c3cccnc3)nn12,0,0,4.4,0,0
COc1cc(N=Nc2ccc3ccccc3c2)ccc1O,0,0,8.1,1.7,0
Cc1cccc([C@H]2[C@@H]3C=CCC[C@@H]3C(=O)N2Cc2ccccc2)c1,0,0,0,0,3.8
COc1ccc(-c2csc(C(O)c3ccccc3)n2)cc1 (configuration not stated),0,0,-,0,3.8
COc1ccc(-c2nnc(SCc3cccc(C)c3)n2N)cc1,0,0,0,0,0
CC1(C)C2CCC1(C)C(OC(=O)CNc1ccccc1)C2 (configuration not stated),0,0,0,0,0
O=C(CN1CCN(Cc2ccccc2)CC1)N1N=CCC1c1ccccc1 (configuration not stated),0,0,4.8,0,0
CN(C)c1cccc(NC(=O)c2cccc3ccccc23)c1,0,6.5,0,1.2,0
Cn1c(-c2ccc(Br)o2)nc2cc(Br)ccc21,0,0,4.5,0,0
O=c1oc(-c2ccc(Br)cc2)nc2ccccc12,0,0,0,0.9,0
CC(=O)Nc1nc(COc2ccccc2)cs1,13,0,0,0,0
COc1ccc(COc2cccc(C=O)c2)cc1,0,0,0,0,0
N#Cc1ccc(C(=O)N/N=C/c2cn(CC(=O)O)c3ccccc23)c(F)c1,0,5.7,0,0,0
Cc1cc(N2CCN(Cc3ccccc3)CC2)n2nc(C)nc2n1,0,0,-,0,0
Nc1ccc(Oc2cc(N)cc(Oc3ccccc3)c2)cc1,0,0,4.6,0,0
Cc1cccc(NC(=O)CN(C)S(=O)(=O)c2ccc3c(c2)n(C)c(=O)c(=O)n3C)c1C,0,6.1,0,0,0
CC(=O)O[C@@H]1C=C[C@@H](C#Cc2ccc(C(C)(C)C)cc2)O[C@@H]1COC(=O)Nc1ccccc1,0,0,-,0,0
SMILES,hgDAF12 agonist,hcDAF-12 act,DAX1 inh-1,ssDAF-12 act,DAX1 inh-2
O=c1oc2cc(Cl)ccc2n1CSc1nc2ccccc2s1,11.6,6.5,0,0,0
Cc1ccccc1NC(=O)CN(C)S(=O)(=O)c1ccc2c(c1)n(C)c(=O)c(=O)n2C,0,0,0,0,0
O=c1c2ccccc2oc2ccc(Oc3ccccc3)cc12,0,0,5.1,0,0
O=C(COc1ccc(Cl)cc1Cl)Nc1ccc(C(=O)Nc2ccccc2C(=O)O)cc1,0,0,0,0,4.3
O=[N+]([O-])c1ccc(OC[C@@H](O)CN2CCC(C(O)(c3ccccc3)c3ccccc3)CC2)c(Cl)c1,0,0,-,0,0
COc1cccc(-c2csc(NC3OC(=O)c4c3ccc(OC)c4OC)n2)c1 (configuration not stated),0,0,-,0,0
C#Cc1cccc(NC(=O)c2ccc(Cl)cc2Cl)c1,12,0,0,0,0
C(=N\Nc1nc(Nc2ccccc2)nc(N2CCOCC2)n1)/c1c[nH]c2ccccc12,0,0,-,0,0
COc1ccc(CNC(=O)c2cc(-c3ccccc3)c(N3CCOCC3)s2)cc1OC,0,0,-,0,0
O=C(Cc1cc(=O)[nH][nH]1)N/N=C/c1ccccc1C(F)(F)F,0,0,-,0,0
O=C(O)CCCC(=O)Nc1nc2n(n1)C(c1ccc(F)cc1)CC(c1ccc(Cl)cc1)N2 (configuration not stated),0,0,0,1.8,0
COc1cc(SC)ccc1C(=O)Nc1ccc(C)cc1C,0,0,0,0,0
O=C1CCC[C@@H]2Cc3nc4cc5c(cc4cc3[C@@H]3CCN1[C@H]23)OCO5,0,0,6.1,0,0
CC(=O)N1CCN(c2ccc(NC(=O)c3ccccc3Cl)cc2)CC1,0,0,0,0,0
CN(Cc1c(C(=O)N2CCCCCCC2)nc2ccc(Cl)cn12)C1CCOC1 (configuration not stated),0,0,0,0,0
O=C(NCCc1ccccc1)c1ccc(NS(=O)(=O)c2ccc3[nH]c(=O)[nH]c3c2)cc1,0,0,0,0,3.8
O=C(N/N=C1\CCc2ccccc21)c1ccc(O)cc1,0,0,0,0,0
COc1ccccc1CN1CCN(Cc2nc(-c3cccs3)no2)CC1,0,0,0,0,0
CN(C(=O)c1ccc(F)cc1)c1ccccc1C(=O)NCc1ccccc1,0,0,0,0,0
O=Cc1ccc(OCc2ccc3ccccc3c2)cc1,11.8,0,0,0,0
COc1cccc(C(=O)Nc2ccc(-c3nnc(-c4ccco4)o3)cc2)c1,0,0,0,0,0
O=C(CSCC(=O)N1CCCCC1)Nc1nc(-c2ccc(Cl)s2)cs1,0,0,0,0,0
Cc1cc2c(=O)n(C)c(SCC(=O)Nc3ccccc3)nc2s1,0,0,4.8,0,0
C/C(=C\C(=O)N1CCc2ccccc21)C(=O)O,0,0,4.3,0,0
O=c1c(-c2ccco2)nc2ccccc2n1C(c1ccccn1)c1nc2ccccc2[nH]1 (configuration not stated),0,0,-,1.1,0
SMILES,hgDAF12 agonist,hcDAF-12 act,DAX1 inh-1,ssDAF-12 act,DAX1 inh-2
COc1ccc(C2C3=C(CC(C)(C)CC3=O)Nc3c2c(=O)[nH]c(=O)n3Cc2ccccc2)cc1OC (configuration not stated),0,0,0,0,0
Nc1nc(N)nc(COc2ccccc2)n1,11,0,4.7,0,0
Nc1[nH]c(C(=O)c2ccccc2)c(-c2ccccc2[N+](=O)[O-])c1C(=O)NCCc1c[nH]c2ccccc12,0,0,-,0,0
O=c1[nH]c2ccccc2nc1-c1ccc(Cl)cc1,0,0,0,0,0
CCOC(=O)[C@@]12CCCC3=C1N(CCC3)C(=O)[C@H]2CC(=O)NCC12CC3CC(CC(C3)C1)C2,0,0,-,0,0
COc1ccc(N2CCCN(CC(=O)Nc3ccc(Cl)cc3)CC2)cc1,0,0,-,0,0
